PubChem BioAssay AID1159580 (chemical genetic matrix, 2015)
Screen size: about 5,500 compounds; about 2,000 (36%) were called active. Another 18% or so got no clear call; they are omitted. No stated cut-off is given here; in the data, active means normalized growth mostly below about 0.91 (no sharp cut-off); inconclusive means no clear call, values can overlap the other calls; inactive means mostly above about 0.92. Some of the results follow.

Experiment: chemical genetic growth profiling, strain panel (AID 1159580);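 further: tested at 20 µM; growth read once vehicle control cultures reached saturation at 30 °C; 1 = growth at the plate median or of vehicle wells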
Conditions: S. cerevisiae deletion strains, growth OD

Measured: normalized growth

Cc1onc(-c2ccccc2)c1-c1ccc(S(N)(=O)=O)cc1
inactive: locus YAL013W, strain DEP1, stronger effect = lower value 0.995 | locus YAL021C, strain ccr4, stronger effect = lower value 1 | locus YAL026C, strain drs2, stronger effect = lower value 1.02 | locus YAL030W, strain snc1, stronger effect = lower value 1 | locus YBL061C, strain skt5, stronger effect = lower value 1 | locus YBR009C, strain hhf1, stronger effect = lower value 1.01 | locus YBR021W, strain FUR4, stronger effect = lower value 1 | locus YBR023C, strain chs3, stronger effect = lower value 1 | locus YBR171W, strain sec66, stronger effect = lower value 0.984 | locus YBR229C, strain ROT2, stronger effect = lower value 0.999 | locus YBR231C, strain swc5, stronger effect = lower value 1 | locus YBR279W, strain paf1, stronger effect = lower value 1 | locus YCL011C, strain gbp2, stronger effect = lower value 0.989 | locus YCL016C, strain dcc1, stronger effect = lower value 1.02 | locus YCL029C, strain bik1, stronger effect = lower value 0.995 | locus YCL061C, strain MRC1, stronger effect = lower value 0.993 | locus YCL069W, strain vba3, stronger effect = lower value 0.995 | locus YCR088W, strain abp1, stronger effect = lower value 0.996 | locus YDL005C, strain med2, stronger effect = lower value 0.996 | locus YDL035C, strain GPR1, stronger effect = lower value 1 | locus YDL040C, strain nat1, stronger effect = lower value 1 | locus YDL074C, strain BRE1, stronger effect = lower value 0.999 | locus YDL101C, strain DUN1, stronger effect = lower value 1 | locus YDL134C, strain PPH21, stronger effect = lower value 1.01 | locus YDL185W, strain tfp1, stronger effect = lower value 0.988 | locus YDL192W, strain arf1, stronger effect = lower value 0.997 | locus YDR001C, strain nth1, stronger effect = lower value 1.01 | locus YDR069C, strain doa4, stronger effect = lower value 1 | locus YDR101C, strain arx1, stronger effect = lower value 0.997 | locus YDR137W, strain rgp1, stronger effect = lower value 1.01 | locus YDR150W, strain NUM1, stronger effect = lower value 1.02 | locus YDR159W, strain sac3, stronger effect = lower value 1.01 | locus YDR162C, strain NBP2, stronger effect = lower value 0.993 | locus YDR195W, strain ref2 0.963 | locus YDR297W, strain sur2, stronger effect = lower value 1 | locus YDR318W, strain mcm21, stronger effect = lower value 0.998 | locus YDR334W, strain swr1, stronger effect = lower value 1.02 | locus YDR335W, strain msn5, stronger effect = lower value 0.997 | locus YDR388W, stronger effect = lower value 0.997 | locus YDR392W, strain spt3, stronger effect = lower value 1.01 | locus YDR502C, strain sam2, stronger effect = lower value 0.99 | locus YEL003W, strain gim4, stronger effect = lower value 1 | locus YEL037C, strain rad23, stronger effect = lower value 1 | locus YEL061C, strain CIN8 (second series), stronger effect = lower value 1.02 | locus YEL061C, strain CIN8, stronger effect = lower value 0.992 | locus YER015W, strain faa2, stronger effect = lower value 0.997 | locus YER016W, strain bim1, stronger effect = lower value 1.01 | locus YER110C, stronger effect = lower value 0.997 | locus YER111C, strain swi4, stronger effect = lower value 0.996 | locus YER155C, strain BEM2 (second series), stronger effect = lower value 1.01 | locus YER155C, strain BEM2, stronger effect = lower value 0.988 | locus YER167W, strain BCK2, stronger effect = lower value 1 | locus YFR010W, strain ubp6, stronger effect = lower value 0.999 | locus YGL078C, strain dbp3, stronger effect = lower value 0.995 | locus YGL086W, strain mad1, stronger effect = lower value 0.988 | locus YGL167C, strain pmr1, stronger effect = lower value 1.02 | locus YGL173C, strain kem1, stronger effect = lower value 1.01 | locus YGL227W, strain vid30, stronger effect = lower value 0.991 | locus YGL240W, strain doc1, stronger effect = lower value 1.01 | locus YGL248W, strain PDE1, stronger effect = lower value 1 | locus YGL253W, strain hxk2, stronger effect = lower value 0.999 | locus YGR078C, strain PAC10, stronger effect = lower value 0.989 | locus YGR135W, strain pre9, stronger effect = lower value 0.995 | locus YGR229C, strain SMI1, stronger effect = lower value 0.994 | locus YGR252W, strain gcn5, stronger effect = lower value 0.985 | locus YHR013C, strain ard1, stronger effect = lower value 1.01 | locus YHR027C, strain rpn1, stronger effect = lower value 1 | locus YHR030C, strain SLT2, stronger effect = lower value 1.01 | locus YHR079C, strain IRE1 (second series), stronger effect = lower value 0.998 | locus YHR094C, strain hxt1, stronger effect = lower value 0.995 | locus YHR129C, strain ARP1, stronger effect = lower value 1 | locus YHR142W, strain chs7, stronger effect = lower value 0.989 | locus YHR200W, strain rpn10, stronger effect = lower value 1 | locus YIL066C, strain RNR3, stronger effect = lower value 0.983 | locus YIL073C, strain SPO22, stronger effect = lower value 1.03 | locus YIL125W, strain kgd1, stronger effect = lower value 0.99 | locus YIR030C, strain dcg1, stronger effect = lower value 1 | locus YJL092W, strain hpr5, stronger effect = lower value 0.995 | locus YJL095W, strain BCK1 (second series), stronger effect = lower value 1.01 | locus YJL095W, strain BCK1, stronger effect = lower value 1.02 | locus YJL115W, strain asf1, stronger effect = lower value 0.998 | locus YJL129C, strain trk1, stronger effect = lower value 0.972 | locus YJL134W, strain LCB3, stronger effect = lower value 1 | locus YJL154C, strain vps35, stronger effect = lower value 1.01 | locus YJL164C, strain tpk1, stronger effect = lower value 1.01 | locus YJL166W, strain qcr8, stronger effect = lower value 1 | locus YJL168C, strain set2, stronger effect = lower value 0.998 | locus YJL187C, strain SWE1 (second series), stronger effect = lower value 1 | locus YJL187C, strain SWE1, stronger effect = lower value 0.996
